Data published in PubChem BioAssay.
Active and inactive are the calls of the source.

Tests used:
[1] = tested on: XIP peptide (Xip251-270) binding; assay: small-molecule binders of XIP peptide, primary screen, biochemical, small-molecule microarray, fluorescence 635/667 nm, 0.1 µg/mL protein (AID 1182); details: fluorescent protein binding, 635 nm, higher = more signal, called active from +8 up or from −8 down
XIP peptide (Xip251-270) = assay: small-molecule binders of XIP peptide, primary screen, biochemical, small-molecule microarray, fluorescence 635/667 nm, 0.5 µg/mL protein (AID 1183); details: small-molecule microarray binding, fluorescence 635 nm; higher = more signal
[2] = Plasmodium falciparum growth inhibition, primary screen, strain 3D7, DAPI fluorescence, 100 nL (AID 1184);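 note: parasites grown inside human red blood cells in medium with human serum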; details: P. falciparum 3D7 growth, 3 d, higher = more signal
[3] = biological target: Homeobox protein Hox-A13 (Mus musculus) (UniProt Q62424); assay: inhibitors of HoxA13-DNA binding, primary screen, biochemical, fluorescence polarization, labeled oligonucleotide (AID 1185); details: 15 min, higher = more signal, called active from +8 up or from −8 down
Homeobox protein Hox-A13 (Mus musculus), sequence (Q62424 whole entry, looked up): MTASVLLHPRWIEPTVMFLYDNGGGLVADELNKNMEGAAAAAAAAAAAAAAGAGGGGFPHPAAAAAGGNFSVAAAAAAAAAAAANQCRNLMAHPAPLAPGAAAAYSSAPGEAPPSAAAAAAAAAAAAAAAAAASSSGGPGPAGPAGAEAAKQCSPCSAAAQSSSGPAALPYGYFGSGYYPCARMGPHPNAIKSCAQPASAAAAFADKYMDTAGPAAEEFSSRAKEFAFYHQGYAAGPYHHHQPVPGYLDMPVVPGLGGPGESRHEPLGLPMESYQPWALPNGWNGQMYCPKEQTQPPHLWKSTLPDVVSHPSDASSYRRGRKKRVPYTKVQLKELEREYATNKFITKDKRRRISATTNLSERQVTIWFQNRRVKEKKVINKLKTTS

SMILES | composite z-score [1] | composite z-score (XIP peptide (Xip251-270)) | z-score [2] | z-score [3]
CC(C)=CCCC(C)=CCON=C1C[C@@H](O)[C@@H](O)[C@@H]2[C@@H]3C(=O)N(Cc4ccc5c(c4)OCO5)C(=O)[C@@H]3CC[C@H]12 | 0.165 (inactive) | 0.17 | -0.348 | -4.72 (inactive)
CC(CCN1CCc2nc(-c3ccccc3)c(-c3ccccc3)cc2C1)=NOC(C)CN1CCCc2nc(C)c(C)cc21 (configuration not stated) | 0.161 (inactive) | 0.558 | 0.5 | -9.97 (active)
CC(C)(C)N1C(=O)[C@H]2[C@H]3[C@H](O)[C@H](O)CC(=NOC[C@@H](O)COCc4ccco4)[C@@H]3CC[C@H]2C1=O | -0.484 (inactive) | 0.502 | -0.0662 | -2.78 (inactive)
CCOC(=O)CCN1C(=O)[C@H]2[C@H]3[C@H](O)[C@H](O)CC(=NNC(=O)OCC)[C@H]3CC[C@H]2C1=O | 3.24 (inactive) | -0.397 | -1.58 | -4.5 (inactive)
CC(C)=CCCC(C)=CCON=C1C[C@@H](O)[C@@H](O)[C@@H]2[C@@H]3C(=O)N(c4cccc(Oc5ccccc5)c4)C(=O)[C@@H]3CC[C@H]12 | 0.827 (inactive) | -0.256 | 0.395 | -0.963 (inactive)
CC(C)[C@@H](OCc1ccccc1)[C@H](C)C=NO[C@H](C)c1cn([C@@H]2COC[C@H]2O)nn1 | -0.0971 (inactive) | 0.0742 | 1.61 | -0.967 (inactive)
CCOC(=O)[C@H](CC(C)C)NC(=O)CCC1CC(OC(=O)NCc2ccc3c(c2)OCO3)CC2(CCCC(COC(=O)NCc3ccccc3)O2)O1 (some centres not stated) | 0.117 (inactive) | 0.118 | -1.79 | -6.86 (inactive)
CC1(C)O[C@H]2OC([C@H](O)CON3C(=O)c4ccccc4C3=O)[C@H](O)[C@H]2O1 (some centres not stated) | -0.592 (inactive) | 0.291 | 0.696 | 0.366 (inactive)
CC(C)CON=C1C[C@@H](O)[C@@H](O)[C@@H]2[C@@H]3C(=O)N(Cc4ccc5c(c4)OCO5)C(=O)[C@@H]3CC[C@@H]12 | -0.263 (inactive) | -0.266 | -0.721 | -0.441 (inactive)
COc1ccc(O[C@H]2C=C[C@@H](c3ccccc3)O[C@@H]2CON=C2c3cc(OC)ccc3O[C@H](c3cccc(OC)c3)[C@H]2O)cc1 | -0.167 (inactive) | -0.338 | 0.106 | 1.67 (inactive)
CO[C@H]1COC(=O)[C@H](C)COC(=O)[C@H](C)NC(=O)CC=C[C@H]1C | 0.126 (inactive) | 0.506 | 0.0087 | -0.299 (inactive)
C[C@H]1CC[C@H]2C(=O)O[C@H](CO)CN2[C@@H]1c1ccc(Br)cc1 | -0.0442 (inactive) | -0.127 | 0.389 | -3.98 (inactive)
CCOC(=O)NN=C1C[C@@H](O)[C@@H](O)[C@@H]2[C@@H]3C(=O)N(CC)C(=O)[C@@H]3CC[C@H]12 | 0.124 (inactive) | -0.379 | 0.613 | 0.368 (inactive)
COC(=O)CC=C[C@@H](C)[C@@H](C=NOC[C@@H](O)COCc1ccco1)OC | 0.146 (inactive) | 0.338 | 0.715 | -0.341 (inactive)
CC(C)=CCCC(C)=CCON=C1C[C@@H](O)[C@@H](O)[C@@H]2[C@@H]3C(=O)N([C@@H](C)c4ccccc4)C(=O)[C@@H]3CC[C@@H]12 | 0.0439 (inactive) | 0.242 | -0.81 | -1.3 (inactive)
COC(=O)CC=C[C@@H](C)[C@@H](C=NOC[C@@H](O)COCc1ccco1)NS(=O)(=O)c1ccc(C)cc1 | 0.133 (inactive) | 0.239 | -0.546 | -3.79 (inactive)
O=C1[C@H]2[C@H]3[C@H](O)[C@H](O)CC(=NOC[C@@H](O)COCc4ccco4)[C@@H]3CC[C@H]2C(=O)N1Cc1ccc2c(c1)OCO2 | -0.0588 (inactive) | 0.265 | 1.15 | 0.263 (inactive)
CO[C@H]1COC(=O)[C@H](CCSC)NC(=O)CC=C[C@@H](C)[C@H](OC)COC(=O)[C@@H](OCc2ccccc2)C=C[C@@H]1C | 2.65 (inactive) | 0.358 | -0.772 | -1.29 (inactive)
CN1CCc2nc(-c3ccccc3)c(-c3ccccc3)cc2C1 | -0.368 (inactive) | 0.0309 | 0.309 | -0.07 (inactive)
C[C@@H]1CC[C@H]2C(=O)N3[C@@H](CC[C@@H](C)[C@@H]3c3ccc(Br)cc3)C(=O)N2[C@H]1c1ccc(Br)cc1 | -0.22 (inactive) | 0.335 | -0.212 | -3.21 (inactive)
CCOC(=O)[C@H](CC(C)C)NC(=O)CCC1CC(OC(=O)NCCc2ccc(F)cc2)CC2(CCCC(COC(=O)NCCCN3CCCC3=O)O2)O1 (some centres not stated) | 0.173 (inactive) | 0.74 | -1.82 | -6.3 (inactive)
COc1ccc(O[C@H]2C=C[C@@H](C#Cc3ccccc3)O[C@@H]2CO)cc1 | -0.727 (inactive) | 0.266 | 0.284 | -3.22 (inactive)
COC(=O)[C@H](C)NC(=O)CCC1CC(OC(=O)NCc2cccc3ccccc23)CC2(CCCC(COC(=O)NCCOc3ccccc3)O2)O1 (some centres not stated) | 2.12 (inactive) | 0.345 | -0.372 | -6.3 (inactive)
